Results filed as inconclusive are left out. Calls of active or inactive are those of the source. Unless noted, the call rests on the fitted dose curve; in most records, active means well fitted curve in the direction sought with a large enough effect in the repeat runs; inconclusive means weak or mixed curves; inactive means no such curve, though single readings can be large; an effect the other way counts as inactive or inconclusive.
How the values were obtained:
[1] = qHTS assay to identify small molecule agonists of the peroxisome proliferator-activated receptor delta (PPARd) signaling pathway - cell viability counter screen (AID 743211); further: on the % scale 0 is the no-effect control and ±100 the full control effect; nearly all actives have a fitted effect of over 55% in size
Outline: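 Tox21 library compounds, delivered in DMSO, were incubated 17 h with PPARd-bla HEK293H cells; cytotoxicity was taken from CellTiter-Glo luminescence read 30 min after reagent addition.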

[2] = molecular target: Peroxisome proliferator-activated receptor delta (Homo sapiens) (UniProt Q03181); experiment: qHTS assay to identify small molecule agonists of the peroxisome proliferator-activated receptor delta (PPARd) signaling pathway (AID 743212; calls by dose curve; further: on the % scale 0 is the no-effect control and ±100 the full control effect)
Sequence of Peroxisome proliferator-activated receptor delta (Homo sapiens) (Q03181 whole entry, looked up): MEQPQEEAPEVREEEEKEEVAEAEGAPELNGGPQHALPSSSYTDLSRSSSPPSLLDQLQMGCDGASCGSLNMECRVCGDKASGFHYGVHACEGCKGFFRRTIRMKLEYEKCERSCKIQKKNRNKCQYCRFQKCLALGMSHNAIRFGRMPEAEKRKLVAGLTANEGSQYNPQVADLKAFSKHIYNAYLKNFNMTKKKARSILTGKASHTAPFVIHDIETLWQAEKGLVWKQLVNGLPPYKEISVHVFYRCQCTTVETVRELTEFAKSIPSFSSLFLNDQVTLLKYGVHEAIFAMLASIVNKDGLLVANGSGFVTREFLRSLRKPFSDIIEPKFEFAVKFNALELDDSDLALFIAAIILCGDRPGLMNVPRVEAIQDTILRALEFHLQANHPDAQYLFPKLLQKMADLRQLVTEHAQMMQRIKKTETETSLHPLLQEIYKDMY
Outline: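 HEK293H PPARd-bla cells; 5 h preincubation 37 C/5% CO2; compound (DMSO) 37 C; LiveBLAzer B/G FRET substrate 2 h RT; fluorescence intensity.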

[3] = qHTS assay to identify small molecule antagonists of the peroxisome proliferator-activated receptor delta (PPARd) signaling pathway - cell viability counter screen (AID 743213); further: on the % scale 0 is the no-effect control and ±100 the full control effect; nearly all actives have a fitted effect of over 50% in size
Outline: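 PPARd-bla HEK293H cells (3000/well) got compound plus 300 nM L165041 agonist for 17 h at 37 C. Viability in the same wells came from CellTiter-Glo luminescence after 30 min at room temperature.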

[4] = molecular target: Peroxisome proliferator-activated receptor delta (Homo sapiens) (UniProt Q03181); experiment: qHTS assay to identify small molecule antagonists of the peroxisome proliferator-activated receptor delta (PPARd) signaling pathway (AID 743215; active means well fitted inhibition curve with a large enough effect in the signal ratio in the repeat runs, not every such curve was filed as active; the % refers to the signal ratio;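 further: cells stimulated with agonist L165041 at 300 nM final during compound exposure; series mostly up to about 62 µM; on the % scale 0 is the no-effect control and ±100 the full control effect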)
Outline: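 PPARd-bla HEK293H cells (UAS-bla reporter) preincubated 5 h, then given compound plus 300 nM final L165041 agonist for 17 h at 37 C. Beta-lactamase activity read by LiveBLAzer B/G FRET substrate fluorescence after 2 h at room temperature.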

[5] = qHTS assay to identify small molecule agonists of the farnesoid-X-receptor (FXR) signaling pathway - cell viability counter screen (AID 743218); further: on the % scale 0 is the no-effect control and ±100 the full control effect; nearly all actives have a fitted effect of over 45% in size
Outline: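 FXR-UAS-bla HEK 293T cells exposed to compounds for 16 h at 37C. Cytotoxicity read in the same wells by CellTiter-Glo luminescence after 30 min at room temperature, following the beta-lactamase FRET read.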

[6] = qHTS assay to identify small molecule antagonists of the farnesoid-X-receptor (FXR) signaling pathway - cell viability counter screen (AID 743221; active means well fitted cell-killing curve with a large enough effect in the repeat runs, not every such curve was filed as active; further: on the % scale 0 is the no-effect control and ±100 the full control effect; nearly all actives have a fitted effect of over 50% in size)
Outline: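 Cytotoxicity is taken from ATP luminescence (CellTiter-Glo, 30 min, room temperature) in FXR-bla HEK 293T cells previously incubated 16 h at 37 C with compound and chenodeoxycholic acid at 50 uM final.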

[7] = molecular target: Vitamin D3 receptor (Homo sapiens) (UniProt P11473); experiment: qHTS assay to identify small molecule agonists of the vitamin D receptor (VDR) signaling pathway (AID 743222; calls by dose curve; further: on the % scale 0 is the no-effect control and ±100 the full control effect)
Sequence of Vitamin D3 receptor (Homo sapiens) (P11473 whole entry, looked up): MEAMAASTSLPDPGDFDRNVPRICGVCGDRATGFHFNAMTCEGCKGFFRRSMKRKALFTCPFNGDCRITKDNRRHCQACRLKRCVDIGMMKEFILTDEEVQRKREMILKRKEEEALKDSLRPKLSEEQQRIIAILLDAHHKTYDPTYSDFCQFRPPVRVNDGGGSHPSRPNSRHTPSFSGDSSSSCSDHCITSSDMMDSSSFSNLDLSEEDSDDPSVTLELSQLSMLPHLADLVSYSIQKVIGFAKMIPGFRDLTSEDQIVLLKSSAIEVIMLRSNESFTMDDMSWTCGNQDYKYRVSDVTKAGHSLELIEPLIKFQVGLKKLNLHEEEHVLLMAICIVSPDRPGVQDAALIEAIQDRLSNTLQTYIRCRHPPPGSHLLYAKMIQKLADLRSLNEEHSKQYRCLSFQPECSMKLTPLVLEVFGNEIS
Outline: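 VDR-bla cells plated 4 h at 37 C, then exposed to compounds for 16 h at 37 C. Beta-lactamase reporter activity measured by fluorescence after 2 h room-temperature loading with LiveBLAzer B/G FRET substrate.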

[8] = molecular target: Vitamin D3 receptor (Homo sapiens) (UniProt P11473); experiment: qHTS assay to identify small molecule antagonists of the vitamin D receptor (VDR) signaling pathway (AID 743223; active means well fitted inhibition curve with a large enough effect in the signal ratio in the repeat runs, not every such curve was filed as active; the % refers to the signal ratio; further: on the % scale 0 is the no-effect control and ±100 the full control effect)
Outline: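 Quantitative HTS in VDR-bla reporter cells stimulated with 1alpha,25-dihydroxyvitamin D3, 3 nM final. Compound exposure 16 h, 37C, 5% CO2. Read-out: beta-lactamase FRET substrate fluorescence, 2 h RT.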

[9] = qHTS assay to identify small molecule agonists of the vitamin D receptor (VDR) signaling pathway - cell viability counter screen (AID 743224); further: series mostly up to about 63 µM; on the % scale 0 is the no-effect control and ±100 the full control effect; nearly all actives have a fitted effect of over 50% in size
Outline: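 VDR-bla cells, 4 h after plating, exposed to compounds for 16 h at 37C; viability then read in the same wells as CellTiter-Glo luminescence after 30 min at room temperature, following the bla FRET read.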

[10] = qHTS assay to identify small molecule antagonists of the vitamin D receptor (VDR) signaling pathway - cell viability counter screen (AID 743225); further: on the % scale 0 is the no-effect control and ±100 the full control effect; nearly all actives have a fitted effect of over 50% in size
Outline: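 Same-well multiplex: following 16 h treatment of HEK 293T cells carrying a UAS-driven beta-lactamase reporter with compound and agonist (3 nM final), and a 2 h FRET substrate step, CellTiter-Glo was added and luminescence read after 30 min.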

[11] = qHTS assay to identify small molecule agonists of the NFkB signaling pathway (AID 1159509; active means well fitted curve in the direction sought with a large enough effect in the signal ratio in the repeat runs, not every such curve was filed as active; the % refers to the signal ratio)
Outline: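 ME-180 NFkB-bla, 2,000 cells/well, overnight plating; cpd pinned in DMSO, 5 h 37 C; B/G FRET substrate 1.5 h RT; ex 405, em 460/530 nm.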

[12] = qHTS assay to identify small molecule agonists of the NFkB signaling pathway - cell viability counter screen (AID 1159515; calls by dose curve; further: series mostly up to about 61 µM; on the % scale 0 is the no-effect control and ±100 the full control effect; nearly all actives have a fitted effect of over 55% in size)
Outline: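 NFkB-bla ME-180 cells, 2,000/well, plated overnight at 37 C; compound added for 5 hr at 37 C. Viability read in the same wells as the bla reporter, by CellTiter-Glo luminescence after 30 min at room temperature.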

[13] = qHTS assay to identify small molecule agonists of the endoplasmic reticulum stress response signaling pathway - cell viability counter screen (AID 1159517; calls by dose curve)
Outline: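 HeLa cells carrying an ESRE-driven beta-lactamase reporter receive compound for 5 hr at 37 C. Cell viability is then gauged with CellTiter-Glo by luminescence, 30 min at room temperature.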

[14] = qHTS assay to identify small molecule antagonists of the retinoid-related orphan receptor gamma (ROR-gamma) signaling pathway - cell viability counter screen (AID 1159520)
Outline: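 Cytotoxicity was read from cellular ATP (CellTiter-Glo luminescence) after 16 hr at 37 C with 1 uM doxycycline induction. The inducer was added 2 hr after compound transfer to Tet-on ROR gamma CHO cells.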

[15] = molecular target: Nuclear receptor ROR-gamma (Homo sapiens) (UniProt P51449); experiment: qHTS assay to identify small molecule antagonists of the retinoid-related orphan receptor gamma (ROR-gamma) signaling pathway (AID 1159521)
Outline: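 Inducible-expression reporter assay: doxycycline (1 uM final) switched on RORγ in CHO cells bearing a ROR response element-luciferase construct, with test compounds present from 2 h beforehand. Decreased luminescence after 16 h defined antagonist activity.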

[16] = qHTS assay to identify small molecule agonists of the AP-1 signaling pathway - cell viability counter screen (AID 1159525; calls by dose curve; further: nearly all actives have a fitted effect of over 55% in size)
Outline: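 Luminescent ATP readout (Cell Titer Glo, 30 min RT), normalised to DMSO and tetra n-octyl ammonium bromide controls. Cells were ME-180 AP-1-bla in 0.5% dialyzed FBS Opti-MEM, with a 5 h, 37 °C compound exposure.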

[17] = qHTS assay to identify small molecule agonists of the AP-1 signaling pathway (AID 1159526; calls by dose curve; further: on the % scale 0 is the no-effect control and ±100 the full control effect)
[18] = molecular target: Bile acid receptor (Homo sapiens) (UniProt Q96RI1); experiment: qHTS assay to identify small molecule antagonists of the farnesoid-X-receptor (FXR) signaling pathway (AID 743217; active means well fitted inhibition curve with a large enough effect in the signal ratio in the repeat runs, not every such curve was filed as active; the % refers to the signal ratio; further: on the % scale 0 is the no-effect control and ±100 the full control effect)
Sequence of Bile acid receptor (Homo sapiens) (Q96RI1 whole entry, looked up): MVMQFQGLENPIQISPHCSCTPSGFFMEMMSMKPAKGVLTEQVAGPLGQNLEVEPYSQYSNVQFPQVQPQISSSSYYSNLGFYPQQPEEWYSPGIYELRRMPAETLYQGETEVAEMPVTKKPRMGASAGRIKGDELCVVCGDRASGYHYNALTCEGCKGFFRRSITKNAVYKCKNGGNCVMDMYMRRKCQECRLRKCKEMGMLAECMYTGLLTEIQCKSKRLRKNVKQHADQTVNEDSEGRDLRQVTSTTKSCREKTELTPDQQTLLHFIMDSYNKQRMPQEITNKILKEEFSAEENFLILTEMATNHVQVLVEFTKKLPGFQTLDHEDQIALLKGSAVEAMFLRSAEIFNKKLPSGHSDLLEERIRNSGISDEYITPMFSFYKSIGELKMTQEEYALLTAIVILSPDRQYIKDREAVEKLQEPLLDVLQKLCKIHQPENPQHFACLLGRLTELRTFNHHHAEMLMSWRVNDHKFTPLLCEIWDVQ
Outline: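 FXR-UAS-bla HEK 293T cells (beta-lactamase reporter) given compound plus chenodeoxycholic acid (50 uM final), 16 h at 37C. LiveBLAzer B/G FRET substrate added for 2 h at room temperature; fluorescence read.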

[19] = molecular target: Bile acid receptor (Homo sapiens) (UniProt Q96RI1); experiment: qHTS assay to identify small molecule agonists of the farnesoid-X-receptor (FXR) signaling pathway (AID 743220; active means well fitted activation curve with a large enough effect in the signal ratio in the repeat runs, not every such curve was filed as active; the % refers to the signal ratio; further: on the % scale 0 is the no-effect control and ±100 the full control effect)
Outline: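 Beta-lactamase reporter under UAS control in GeneBLAzer FXR HEK 293T cells (5000/well) measured with LiveBLAzer FRET substrate after 2 h at room temperature. Compound exposure lasted 16 h at 37C.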

[20] = qHTS assay to identify small molecule agonists of the endoplasmic reticulum stress response signaling pathway (AID 1159516; active means well fitted activation curve with a large enough effect in the signal ratio in the repeat runs, not every such curve was filed as active; the % refers to the signal ratio; further: on the % scale 0 is the no-effect control and ±100 the full control effect)
Outline: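 CellSensor ESRE-bla HeLa cells, 1,500 per well, plated overnight, then exposed to compounds for 5 hr at 37 C. Beta-lactamase reporter read with LiveBLAzer B/G FRET substrate after 2 hr at room temperature, 405 nm excitation, 460 and 530 nm emission.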

COCCc1ccc(OCC2CO2)cc1 (centres undefined)
inactive: outcome [1] | outcome [2] | outcome [3] | outcome [4] | Potency [5] | outcome [6] | outcome [7] | outcome [8] | Potency [9] | outcome [10] | outcome [11] | outcome [12] | Potency [13] | outcome [14] | outcome [15] | outcome [16] | outcome [17]

OCCC(F)(F)C(F)(F)C(F)(F)C(F)(F)C(F)(F)C(F)(F)C(F)(F)C(F)(F)F
inactive: outcome [1] | outcome [2] | outcome [3] | Potency [5] | outcome [6] | outcome [7] | outcome [8] | Potency [9] | outcome [10] | outcome [11] | outcome [12] | outcome [14] | outcome [15] | outcome [16] | outcome [17]

C=CCCCCCCCCCCCC
inactive: outcome [1] | outcome [2] | outcome [3] | outcome [4] | Potency [18] | Potency [5] | Potency [19] | outcome [6] | outcome [8] | Potency [9] | outcome [10] | outcome [12] | outcome [20] | Potency [13] | outcome [14] | outcome [15] | outcome [16] | outcome [17]

C[Si](C)=O
inactive: activity change, negative = cytotoxicity [1] 1.6% [at 5.95 µM] | activation [2] 0.307% [at 5.95 µM] | viability change, negative = cytotoxic [3] -0.681% [at 6.26 µM] | ratio activity, negative = inhibition [4] 22.7% [at 6.26 µM] | activity change, negative = inhibition [18] 6.53% [at 5.95 µM] | viability change, negative = cytotoxic [5] 5.27% [at 5.95 µM] | activation [19] 2.56% [at 5.95 µM] | activity change, negative = cytotoxicity [6] -2.54% [at 5.95 µM] | activity change, negative = cytotoxicity [9] 2.87% [at 5.95 µM] | viability change, negative = cytotoxic [10] 6.84% [at 6.95 µM] | activation [11] 0.149% [at 6.95 µM] | activity, negative = cytotoxic [12] 10.4% [at 6.95 µM] | activity change, negative = cytotoxicity [13] -12.1% [at 6.95 µM] | activity, negative = cytotoxicity [14] 0.127% [at 8.39 µM] | activity change, negative = inhibition [15] 3.36% [at 8.39 µM] | viability change, negative = cytotoxic [16] -14.5% [at 6.97 µM] | activation [17] -3.55% [at 6.97 µM]

C[C@H](CCC(=O)O)[C@H]1CC[C@H]2[C@@H]3C(=O)C[C@@H]4CC(=O)CC[C@]4(C)[C@H]3CC(=O)[C@]12C
inactive: outcome [1] | outcome [2] | outcome [3] | outcome [4] | outcome [6] | outcome [8] | Potency [9] | outcome [10] | outcome [11] | outcome [12] | Potency [13] | outcome [14] | outcome [15] | outcome [16] | outcome [17]

CNS(=O)(=O)CCc1ccc2[nH]cc(C3CCN(C)CC3)c2c1
inactive: outcome [1] | outcome [2] | outcome [3] | outcome [4] | Potency [5] | Potency [9] | outcome [10] | outcome [11] | outcome [12] | Potency [13] | outcome [14] | outcome [15] | outcome [16] | outcome [17]

Cc1cccc2nccnc12
inactive: outcome [1] | outcome [2] | outcome [3] | outcome [4] | Potency [18] | Potency [5] | Potency [19] | outcome [6] | outcome [7] | Potency [9] | outcome [10] | outcome [12] | outcome [20] | Potency [13] | outcome [14] | outcome [15] | outcome [16] | outcome [17]
